Measurements: PubChem BioAssay (NCI)
About 83,000 compounds went through this panel and 20% of them were active in at least one assay; those are over-represented in the sample as a whole.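 Step 1: grow cells in 96-well plates. Step 2: add test compound at a single concentration. Step 3: incubate 48 h. Step 4: record percent growth.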 Active and inactive are the calls of the source. How the source made its calls: active means growth percent below 10; inactive means the rest.

Tests used:
Test in all cases: NCI-60 one-dose screen, 48 h (100 = growth as untreated, 0 = no growth, -100 = all killed)
EKVX NSCLC = settings: 10 µM
SN12C renal = settings: 10 µM unless noted
UO-31 renal = settings: 10 µM unless noted
TK-10 renal = settings: 10 µM unless noted
ACHN renal = settings: 10 µM unless noted
CAKI-1 renal = settings: 10 µM unless noted
A498 renal = settings: 10 µM unless noted
CCRF-CEM leukemia = settings: 10 µM
MOLT-4 leukemia = settings: 10 µM unless noted
SK-MEL-2 melanoma = settings: 10 µM unless noted

Measured: growth

CC(CCN1CCN(CCC(C)CC(C)(C)C)C1CC(C)CC(C)(C)C)CC(C)(C)C (centres undefined)
inactive: EKVX NSCLC 82.6% | SN12C renal 91.2% | UO-31 renal 66.2% | TK-10 renal 85.2% | ACHN renal 90.4% | CAKI-1 renal 96.4% | A498 renal 112% | CCRF-CEM leukemia 83.1% | MOLT-4 leukemia 88.7%

O=c1[nH]c2cc(O)ccc2n2cc3c(F)cccc3c12
inactive: EKVX NSCLC 25.2% | SN12C renal 53.6% | UO-31 renal 12% | ACHN renal 24.5% | A498 renal 39.5% | CCRF-CEM leukemia 49%
active: TK-10 renal 6.81% | CAKI-1 renal -8.76% | MOLT-4 leukemia 6.71%

CC(C)CCCCCOC(=O)c1ccccc1SSc1ccccc1C(=O)OCCCCCC(C)C
inactive: EKVX NSCLC 103% | SN12C renal 105% | UO-31 renal 70.5% | TK-10 renal 136% | ACHN renal 103% | CAKI-1 renal 97.3% | A498 renal 100% | CCRF-CEM leukemia 70.9% | MOLT-4 leukemia 72.1%

COc1cc(-c2nn(-c3ccc(NC(=O)c4ccc(Cl)c(C(F)(F)F)c4)cc3)cc2-c2ccncc2)ccc1Cl
inactive: EKVX NSCLC 24.3% | SN12C renal 52.7% | UO-31 renal 16.3% | ACHN renal 18.2% | A498 renal 31.9%
active: TK-10 renal 6.27% | CAKI-1 renal -16.7% | CCRF-CEM leukemia 6.52% | MOLT-4 leukemia 3.94%

N#Cc1c2cccnc2c2nnc3cc(Cl)c(Cl)cc3n12
active: TK-10 renal -31.8% | CAKI-1 renal -3.12% | MOLT-4 leukemia 7.72%
inactive: EKVX NSCLC 80.8% | SN12C renal 75% | UO-31 renal 30.8% | ACHN renal 10.2% | A498 renal 80.9% | CCRF-CEM leukemia 29.1%

CC(=O)CC(=O)OC/C=C(/C)CCC=C(C)C
inactive: SK-MEL-2 melanoma 126% | UO-31 renal 102% | TK-10 renal 108% | ACHN renal 102% | A498 renal 117% | MOLT-4 leukemia 94.7%

O=P(OCCCl)(OCCCl)C(O)c1ccccc1Cl (centres undefined)
inactive: SK-MEL-2 melanoma 112% | UO-31 renal 80.2% | TK-10 renal 102% | ACHN renal 98.4% | CAKI-1 renal 76.4% | A498 renal 121% | MOLT-4 leukemia 99.8%

COC(=O)C(N)CC(C)C (centres undefined)
inactive: SK-MEL-2 melanoma 101% | UO-31 renal 90.5% | TK-10 renal 90.6% | ACHN renal 97.4% | CAKI-1 renal 99.7% | A498 renal 105% | MOLT-4 leukemia 91.9%

Cc1ccc(C(=O)NN)cc1
inactive: SK-MEL-2 melanoma 119% | UO-31 renal 104% | TK-10 renal 110% | ACHN renal 115% | MOLT-4 leukemia 93%

Cc1cc2cn3c4ccc(O)cc4nc(N)c3c2cc1C
inactive: EKVX NSCLC 37.2% | SN12C renal 44.6% | A498 renal 21.1%
active: UO-31 renal 6.2% | TK-10 renal 5.03% | ACHN renal 7.58% | CAKI-1 renal -4.28% | MOLT-4 leukemia 5.17%

N=C(N)c1ccc(-c2ccc(-c3ccc(Cl)cc3)s2)s1
active: SK-MEL-2 melanoma -29.6% | UO-31 renal -87.5% | TK-10 renal -55.3% | ACHN renal -97% | CAKI-1 renal -11.6% | CCRF-CEM leukemia -70.8% | MOLT-4 leukemia -59.6%
inactive: A498 renal 50.9%

c1cc[c]([Bi]([c]2ccccc2)[c]2ccccc2)cc1
inactive: SK-MEL-2 melanoma 116% | UO-31 renal 84.8% | TK-10 renal 94.6% | CAKI-1 renal 88.6% | A498 renal 89.3% | CCRF-CEM leukemia 86.5% | MOLT-4 leukemia 108%

COc1cc(/C=C/C(=O)/C=C(/C=C/c2ccc(OC(C)=O)c(OC)c2)OB(F)F)ccc1OC(C)=O
inactive: SK-MEL-2 melanoma 86.9% | UO-31 renal 47% | ACHN renal 26.5%
active: CCRF-CEM leukemia 1.09% | MOLT-4 leukemia 3.59%

C/C(=C\c1ccc2ccccc2c1)[N+](=O)[O-]
active: SK-MEL-2 melanoma 4.49% | UO-31 renal -80.1% | TK-10 renal -47% | ACHN renal -74.1% | CAKI-1 renal -79.2% | CCRF-CEM leukemia -25.4% | MOLT-4 leukemia -1.16%

CC1(C)N=C(N)N=C(N)N1c1cccc(CCCCOc2ccccc2)c1
inactive: SK-MEL-2 melanoma 70.7% | UO-31 renal 84.2% | TK-10 renal 24% | ACHN renal 35.1% | CAKI-1 renal 67.7% | A498 renal 49.7% | CCRF-CEM leukemia 13.2% | MOLT-4 leukemia 14.1%

O=C1Nc2c(c(=O)n(-c3ccccc3)c3ccccc23)C(c2ccc(Cl)cc2)N1 (centres undefined)
inactive: EKVX NSCLC 86.8% | SN12C renal 76.3% | UO-31 renal 80.5% | TK-10 renal 54.8% | ACHN renal 102% | CAKI-1 renal 101% | A498 renal 98.1% | CCRF-CEM leukemia 79.5% | MOLT-4 leukemia 81.9%

CC(O)CCC(C)[N+](=O)[O-] (centres undefined)
inactive: SK-MEL-2 melanoma 109% | UO-31 renal 93.5% | TK-10 renal 104% | ACHN renal 109% | CAKI-1 renal 104% | A498 renal 105% | CCRF-CEM leukemia 102% | MOLT-4 leukemia 102%

N#CCc1ncc(-c2ccc(C(F)(F)F)cc2)c(NC2CCCCCC2)n1
inactive: UO-31 renal 29.8% [100 µM] | TK-10 renal 61.2% [100 µM] | ACHN renal 18.4% [100 µM]
active: SK-MEL-2 melanoma -22.1% [100 µM] | A498 renal 1.91% [100 µM] | MOLT-4 leukemia -4.66% [100 µM]

COC(=O)c1cc(O)c2cc3c(cc2c1-c1cc(OC)c(OC)c(OC)c1)OCO3
inactive: SN12C renal 34.1% | UO-31 renal 44.8% | TK-10 renal 43.2% | ACHN renal 36.8% | CAKI-1 renal 30.2% | A498 renal 45.6% | MOLT-4 leukemia 35.3%

COc1cc(-c2nn(-c3ccc(NC(=O)Nc4cc(C(F)(F)F)cc(C(F)(F)F)c4)cc3)cc2-c2ccncc2)ccc1Cl
inactive: SN12C renal 17.3% | CCRF-CEM leukemia 16.6%
active: UO-31 renal -7.1% | TK-10 renal -32.5% | ACHN renal 4.08% | CAKI-1 renal -12.5% | A498 renal -1.9% | MOLT-4 leukemia 7.23%

O=C(c1ccccc1)c1ccccc1-c1ccccc1
inactive: EKVX NSCLC 58.8% | SN12C renal 31.3% | UO-31 renal 44.5% | ACHN renal 33.7% | A498 renal 43.1% | CCRF-CEM leukemia 11% | MOLT-4 leukemia 30.4%
active: TK-10 renal 8.04%
